Results reported in the supplement of paper PMC10849652.
The full data set covers some 7,900 targets. This sample favours those with a hit. About 0.6% of all pairs of compound and target were hits.

Key:
Assay in all cases: log2 fold change, soluble protein after heating vs DMSO (PISA); higher = thermal stabilisation; K562 cells, 10 uM, 30 min; active = over 0.2 and 3.5 SD of the protein, either way, in both replicates (recomputed)
saracatinib = compound: CN1CCN(CCOc2cc(OC3CCOCC3)c3c(Nc4c(Cl)ccc5c4OCO5)ncnc3c2)CC1 [saracatinib]
Procedure, shortened: (§1)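 K562 cells at 2×10^6 cells/mL were treated for 30 min with 10 μM compound, and aliquots were heated for 3 min over 48°C-58°C before pooling. Extraction used PBS with 0.5% NP-40 at 4°C, and soluble protein was the supernatant after 21,000xg for 90 min, measured by TMTpro 16plex LC-MS/MS with channel sums equalised. Thermal stability values, relative to control samples and from duplicates, are log2 fold changes.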

sotrastaurin = compound: CN1CCN(c2nc(C3=C(c4c[nH]c5ccccc45)C(=O)NC3=O)c3ccccc3n2)CC1 [sotrastaurin]
Procedure, shortened: as §1

alvocidib = compound: CN1CC[C@H](c2c(O)cc(O)c3c(=O)cc(-c4ccccc4Cl)oc23)[C@H](O)C1 [alvocidib]
Procedure, shortened: as §1

Tubastatin A = compound: CN1CCc2c(c3ccccc3n2Cc2ccc(C(=O)NO)cc2)C1 [Tubastatin A]
Procedure, shortened: as §1

[1] = compound: CNC(=O)C1=CC=CC=C1NC2=NC(=NC=C2Cl)NC3=C(C=C(C=C3)N4CCOCC4)OC
Procedure, shortened: as §1

defactinib = compound: CNC(=O)c1ccc(Nc2ncc(C(F)(F)F)c(NCc3nccnc3N(C)S(C)(=O)=O)n2)cc1 [defactinib]
Procedure, shortened: as §1

rucaparib = compound: CNCc1ccc(-c2[nH]c3cc(F)cc4c3c2CCNC4=O)cc1 [rucaparib]
Procedure, shortened: as §1

[2] = compound: CNc1nc(-c2ccc3c(N)n[nH]c3c2)cc(N2C[C@@H](C(=O)NC3CCCCC3)CC[C@H]2C)n1
Procedure, shortened: as §1

encorafenib = compound: COC(=O)N[C@@H](C)CNc1nccc(-c2cn(C(C)C)nc2-c2cc(Cl)cc(NS(C)(=O)=O)c2F)n1 [encorafenib]
Procedure, shortened: as §1

[3] = compound: COC(=O)[C@H](CCSC)NC(=O)C1=C(C=C(C=C1)NC[C@H](CS)N)C2=CC=CC=C2
Procedure, shortened: as §1

[4] = compound: COC1=CC=C(C=C1)CN2C=CC3=C2C=C(C=C3)C(=O)NO
Procedure, shortened: as §1

filanesib = compound: CON(C)C(=O)N1N=C(c2cc(F)ccc2F)S[C@@]1(CCCN)c1ccccc1 [filanesib]
Procedure, shortened: as §1

zotarolimus = compound: CO[C@H]1C[C@@H]2CC[C@@H](C)[C@@](O)(O2)C(=O)C(=O)N2CCCC[C@H]2C(=O)O[C@H]([C@H](C)C[C@@H]2CC[C@H](n3cnnn3)[C@H](OC)C2)CC(=O)[C@H](C)/C=C(\C)[C@@H](O)[C@@H](OC)C(=O)[C@H](C)C[C@H](C)/C=C/C=C/C=C/1C [zotarolimus]
Procedure, shortened: as §1

idasanutlin = compound: COc1cc(C(=O)O)ccc1NC(=O)[C@@H]1N[C@@H](CC(C)(C)C)[C@](C#N)(c2ccc(Cl)cc2F)[C@H]1c1cccc(Cl)c1F [idasanutlin]
Procedure, shortened: as §1

alisertib = compound: COc1cc(Nc2ncc3c(n2)-c2ccc(Cl)cc2C(c2c(F)cccc2OC)=NC3)ccc1C(=O)O [alisertib]
Procedure, shortened: as §1

[5] = compound: COc1cc2nc(-c3cc(F)ccc3O)nc(N[C@@H]3CNC[C@H]3C(C)(C)O)c2cc1OC
Procedure, shortened: as §1

gefitinib = compound: COc1cc2ncnc(Nc3ccc(F)c(Cl)c3)c2cc1OCCCN1CCOCC1 [gefitinib]
Procedure, shortened: as §1

[6] = compound: COc1cccc2cc(-c3nc([C@H]4CC[C@H](C(=O)O)CC4)n4ncnc(N)c34)[nH]c12
Procedure, shortened: as §1

lapatinib = compound: CS(=O)(=O)CCNCc1ccc(-c2ccc3ncnc(Nc4ccc(OCc5cccc(F)c5)c(Cl)c4)c3c2)o1 [lapatinib]
Procedure, shortened: as §1

pictilisib = compound: CS(=O)(=O)N1CCN(Cc2cc3nc(-c4cccc5[nH]ncc45)nc(N4CCOCC4)c3s2)CC1 [pictilisib]
Procedure, shortened: as §1

Measured: log2 fold change

TIMM10 (UniProt P62072)
UniProt P62072, sequence (P62072 whole entry, looked up): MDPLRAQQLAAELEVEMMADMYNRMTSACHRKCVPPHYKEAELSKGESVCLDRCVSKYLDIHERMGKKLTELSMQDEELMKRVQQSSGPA
inactive: saracatinib -0.058 | sotrastaurin 0.018 | alvocidib 0.08 | Tubastatin A -0.027 | [1] -0.015 | defactinib -0.073 | rucaparib -0.062 | [2] 0.039 | encorafenib -0.013 | [3] 0.002 | [4] -0.043 | filanesib -0.038 | zotarolimus -0.023 | idasanutlin -0.019 | alisertib 0.01 | [5] -0.12 | gefitinib 0.015 | [6] 0.03 | lapatinib -0.026 | pictilisib 0.008

SP100 isoform 4 (UniProt P23497)
UniProt P23497, sequence (P23497 whole entry, looked up): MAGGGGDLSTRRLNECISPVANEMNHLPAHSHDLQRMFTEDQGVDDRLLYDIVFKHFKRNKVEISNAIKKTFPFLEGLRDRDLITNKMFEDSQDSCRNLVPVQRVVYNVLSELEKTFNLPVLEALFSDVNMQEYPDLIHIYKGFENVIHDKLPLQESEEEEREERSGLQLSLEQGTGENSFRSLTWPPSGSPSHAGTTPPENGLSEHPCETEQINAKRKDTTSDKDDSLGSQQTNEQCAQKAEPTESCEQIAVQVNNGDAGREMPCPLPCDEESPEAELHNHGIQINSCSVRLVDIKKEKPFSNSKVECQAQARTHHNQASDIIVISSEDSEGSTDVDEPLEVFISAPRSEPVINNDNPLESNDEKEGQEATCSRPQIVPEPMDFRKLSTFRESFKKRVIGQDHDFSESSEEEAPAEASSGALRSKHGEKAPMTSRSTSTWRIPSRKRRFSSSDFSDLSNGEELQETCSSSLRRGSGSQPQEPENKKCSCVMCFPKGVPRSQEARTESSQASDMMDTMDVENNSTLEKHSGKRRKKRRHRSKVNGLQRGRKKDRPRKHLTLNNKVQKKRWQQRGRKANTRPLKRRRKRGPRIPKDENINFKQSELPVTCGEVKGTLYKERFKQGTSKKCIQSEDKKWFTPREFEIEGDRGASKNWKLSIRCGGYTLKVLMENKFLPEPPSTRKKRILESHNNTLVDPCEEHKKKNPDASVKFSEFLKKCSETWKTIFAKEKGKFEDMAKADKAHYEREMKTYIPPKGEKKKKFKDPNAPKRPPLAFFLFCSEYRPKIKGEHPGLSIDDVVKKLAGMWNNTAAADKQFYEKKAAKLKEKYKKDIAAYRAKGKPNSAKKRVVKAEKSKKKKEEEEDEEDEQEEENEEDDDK
inactive: saracatinib 0.058 | sotrastaurin -0.003 | alvocidib -0.117 | Tubastatin A -0.015 | [1] 0.018 | defactinib -0.087 | rucaparib -0.065 | [2] -0.092 | encorafenib -0.06 | [3] 0.095 | [4] 0.05 | filanesib 0 | zotarolimus 0.013 | idasanutlin -0.022 | alisertib -0.026 | gefitinib 0.024 | [6] 0.036 | lapatinib 0.188 | pictilisib 0.013
active: [5] -0.242

SP1 (UniProt P08047)
UniProt P08047, sequence (P08047 whole entry, looked up): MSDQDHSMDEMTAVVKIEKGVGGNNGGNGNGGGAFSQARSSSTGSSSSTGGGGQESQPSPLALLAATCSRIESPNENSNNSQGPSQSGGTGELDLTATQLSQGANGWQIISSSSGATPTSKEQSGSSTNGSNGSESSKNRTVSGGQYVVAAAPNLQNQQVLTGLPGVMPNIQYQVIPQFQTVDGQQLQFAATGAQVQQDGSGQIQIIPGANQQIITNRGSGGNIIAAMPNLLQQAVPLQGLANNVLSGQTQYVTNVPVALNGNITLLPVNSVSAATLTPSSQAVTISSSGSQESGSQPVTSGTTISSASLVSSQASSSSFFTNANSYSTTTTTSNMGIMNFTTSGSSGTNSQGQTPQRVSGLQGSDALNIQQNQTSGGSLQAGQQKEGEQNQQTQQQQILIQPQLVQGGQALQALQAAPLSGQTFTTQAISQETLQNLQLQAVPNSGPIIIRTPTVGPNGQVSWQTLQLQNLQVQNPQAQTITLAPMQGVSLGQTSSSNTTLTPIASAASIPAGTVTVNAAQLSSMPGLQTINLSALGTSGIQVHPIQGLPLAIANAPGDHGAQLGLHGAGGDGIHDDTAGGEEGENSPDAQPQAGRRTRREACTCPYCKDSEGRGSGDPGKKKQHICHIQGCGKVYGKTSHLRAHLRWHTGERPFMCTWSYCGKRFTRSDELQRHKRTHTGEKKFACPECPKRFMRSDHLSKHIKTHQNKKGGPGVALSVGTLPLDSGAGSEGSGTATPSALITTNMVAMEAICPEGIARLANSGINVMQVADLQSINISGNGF
inactive: saracatinib 0.022 | sotrastaurin 0.016 | alvocidib 0.023 | Tubastatin A -0.054 | [1] -0.015 | defactinib 0.01 | rucaparib 0.066 | [2] -0.023 | encorafenib -0.019 | [3] 0.025 | [4] -0.064 | filanesib 0.022 | zotarolimus -0.033 | idasanutlin -0.002 | alisertib -0.025 | [5] -0.007 | gefitinib -0.043 | [6] 0.005 | lapatinib -0.004 | pictilisib 0.142

SREK1 isoform 2 (UniProt Q8WXA9)
UniProt Q8WXA9, sequence (Q8WXA9 whole entry, looked up): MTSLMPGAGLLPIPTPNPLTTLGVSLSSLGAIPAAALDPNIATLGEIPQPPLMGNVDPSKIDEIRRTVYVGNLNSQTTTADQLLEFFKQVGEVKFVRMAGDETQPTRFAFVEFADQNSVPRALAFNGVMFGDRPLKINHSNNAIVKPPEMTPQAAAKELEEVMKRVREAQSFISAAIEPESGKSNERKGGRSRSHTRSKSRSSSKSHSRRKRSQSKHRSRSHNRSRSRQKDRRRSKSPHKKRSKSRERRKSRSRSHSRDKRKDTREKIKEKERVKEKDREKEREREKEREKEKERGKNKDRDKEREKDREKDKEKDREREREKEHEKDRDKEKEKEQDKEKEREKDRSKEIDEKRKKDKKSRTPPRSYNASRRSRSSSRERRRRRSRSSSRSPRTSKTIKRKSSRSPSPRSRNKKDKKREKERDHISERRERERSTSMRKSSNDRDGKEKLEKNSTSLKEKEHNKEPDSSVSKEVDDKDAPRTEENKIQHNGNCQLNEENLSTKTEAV
inactive: saracatinib -0.034 | sotrastaurin -0.106 | alvocidib 0.005 | Tubastatin A 0.061 | [1] -0.422 | defactinib -0.371 | rucaparib 0.083 | [2] 0.013 | encorafenib 0.059 | [3] -0.007 | [4] 0.26 | filanesib -0.1 | zotarolimus 0.053 | idasanutlin 0.086 | alisertib -0.096 | [5] -0.072 | gefitinib 0.066 | [6] 0.06 | lapatinib 0.108 | pictilisib -0.001

TIAL1 isoform 2 (UniProt Q01085)
UniProt Q01085, sequence (Q01085 whole entry, looked up): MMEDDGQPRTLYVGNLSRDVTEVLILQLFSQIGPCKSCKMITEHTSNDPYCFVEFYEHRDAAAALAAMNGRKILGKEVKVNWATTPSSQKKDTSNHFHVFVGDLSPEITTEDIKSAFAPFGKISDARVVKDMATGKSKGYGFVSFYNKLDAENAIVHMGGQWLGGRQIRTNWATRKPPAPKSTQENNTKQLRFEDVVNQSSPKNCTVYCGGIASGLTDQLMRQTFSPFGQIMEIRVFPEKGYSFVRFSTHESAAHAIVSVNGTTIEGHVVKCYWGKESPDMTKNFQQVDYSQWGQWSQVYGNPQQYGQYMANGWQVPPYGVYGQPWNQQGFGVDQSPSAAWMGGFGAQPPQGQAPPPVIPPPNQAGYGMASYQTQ
inactive: saracatinib 0.015 | sotrastaurin 0.025 | alvocidib 0.036 | Tubastatin A -0.052 | [1] -0.019 | defactinib 0.077 | rucaparib 0.066 | [2] -0.042 | encorafenib -0.034 | [3] -0.014 | [4] 0.033 | filanesib 0.037 | zotarolimus -0.016 | idasanutlin 0.026 | alisertib -0.064 | [5] 0.076 | gefitinib -0.007 | [6] 0.02 | lapatinib 0.029 | pictilisib 0.01

TIMM44 (UniProt O43615)
UniProt O43615, sequence (O43615 whole entry, looked up): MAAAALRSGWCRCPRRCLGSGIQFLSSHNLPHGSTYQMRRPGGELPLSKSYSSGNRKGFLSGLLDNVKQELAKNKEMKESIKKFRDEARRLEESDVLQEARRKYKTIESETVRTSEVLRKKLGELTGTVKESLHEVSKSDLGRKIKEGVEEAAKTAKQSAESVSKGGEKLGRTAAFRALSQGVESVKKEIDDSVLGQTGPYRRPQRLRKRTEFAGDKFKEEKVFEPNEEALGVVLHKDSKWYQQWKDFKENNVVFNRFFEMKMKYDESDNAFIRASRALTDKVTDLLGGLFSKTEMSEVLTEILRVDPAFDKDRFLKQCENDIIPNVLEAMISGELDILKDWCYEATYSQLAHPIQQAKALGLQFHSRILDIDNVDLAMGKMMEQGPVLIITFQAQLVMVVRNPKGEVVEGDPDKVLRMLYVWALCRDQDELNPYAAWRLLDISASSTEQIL
active: [5] -0.296
inactive: saracatinib -0.055 | sotrastaurin -0.132 | alvocidib -0.044 | Tubastatin A -0.055 | [1] -0.012 | defactinib -0.035 | rucaparib -0.12 | [2] -0.057 | encorafenib 0.054 | [3] 0.007 | [4] 0 | filanesib -0.229 | zotarolimus 0.027 | idasanutlin -0.042 | alisertib -0.021 | gefitinib -0.135 | [6] 0.017 | lapatinib -0.073 | pictilisib -0.041

SMARCAD1 isoform 2 (UniProt Q9H4L7)
UniProt Q9H4L7, sequence (Q9H4L7 whole entry, looked up): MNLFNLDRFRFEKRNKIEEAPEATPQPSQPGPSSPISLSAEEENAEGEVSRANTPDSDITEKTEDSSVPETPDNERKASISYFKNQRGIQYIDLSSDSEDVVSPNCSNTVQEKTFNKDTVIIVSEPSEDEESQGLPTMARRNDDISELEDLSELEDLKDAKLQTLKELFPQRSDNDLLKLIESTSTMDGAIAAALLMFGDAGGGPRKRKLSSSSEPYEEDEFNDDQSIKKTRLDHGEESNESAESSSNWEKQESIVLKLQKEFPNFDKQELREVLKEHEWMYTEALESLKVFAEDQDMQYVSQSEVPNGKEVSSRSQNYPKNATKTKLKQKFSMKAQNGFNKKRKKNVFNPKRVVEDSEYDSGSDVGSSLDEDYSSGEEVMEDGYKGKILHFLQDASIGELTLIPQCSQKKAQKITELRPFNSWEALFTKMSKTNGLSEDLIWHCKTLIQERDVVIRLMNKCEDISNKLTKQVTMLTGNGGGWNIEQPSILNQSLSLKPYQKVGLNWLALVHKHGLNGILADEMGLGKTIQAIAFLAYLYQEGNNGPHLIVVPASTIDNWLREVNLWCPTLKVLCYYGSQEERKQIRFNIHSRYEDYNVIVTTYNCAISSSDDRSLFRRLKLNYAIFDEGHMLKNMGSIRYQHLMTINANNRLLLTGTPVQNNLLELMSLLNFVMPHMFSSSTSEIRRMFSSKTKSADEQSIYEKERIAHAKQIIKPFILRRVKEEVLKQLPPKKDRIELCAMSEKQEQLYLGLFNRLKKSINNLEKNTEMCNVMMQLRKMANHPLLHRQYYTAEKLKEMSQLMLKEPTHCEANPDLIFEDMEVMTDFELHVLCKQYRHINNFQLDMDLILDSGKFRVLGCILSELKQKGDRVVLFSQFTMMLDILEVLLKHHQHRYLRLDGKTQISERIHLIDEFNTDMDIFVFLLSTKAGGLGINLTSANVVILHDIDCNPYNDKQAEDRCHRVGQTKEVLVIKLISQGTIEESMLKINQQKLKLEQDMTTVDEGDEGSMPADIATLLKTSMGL
inactive: saracatinib -0.086 | sotrastaurin -0.043 | alvocidib -0.243 | Tubastatin A 0.053 | [1] 0.016 | defactinib -0.099 | rucaparib -0.056 | [2] 0.035 | encorafenib 0.029 | [3] -0.023 | [4] 0.027 | filanesib -0.098 | zotarolimus 0.028 | idasanutlin -0.073 | alisertib -0.026 | [5] 0.06 | gefitinib -0.062 | [6] -0.004 | lapatinib 0.026 | pictilisib 0.07

SNRNP40 (UniProt Q96DI7)
UniProt Q96DI7, sequence (Q96DI7 whole entry, looked up): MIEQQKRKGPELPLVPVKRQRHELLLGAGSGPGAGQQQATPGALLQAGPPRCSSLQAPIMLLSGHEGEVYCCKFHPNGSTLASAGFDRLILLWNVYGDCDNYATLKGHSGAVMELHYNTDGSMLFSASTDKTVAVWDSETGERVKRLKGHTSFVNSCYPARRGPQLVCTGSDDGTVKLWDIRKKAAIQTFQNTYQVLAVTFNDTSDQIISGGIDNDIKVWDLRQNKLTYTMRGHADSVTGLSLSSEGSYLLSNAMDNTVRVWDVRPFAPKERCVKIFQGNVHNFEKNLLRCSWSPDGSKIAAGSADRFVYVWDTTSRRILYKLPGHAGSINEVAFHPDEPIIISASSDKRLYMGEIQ
inactive: saracatinib 0.068 | sotrastaurin -0.01 | alvocidib 0.143 | Tubastatin A -0.092 | [1] 0.045 | defactinib 0.128 | rucaparib 0.012 | [2] -0.03 | encorafenib 0.039 | [3] -0.034 | [4] -0.039 | filanesib 0.08 | zotarolimus -0.015 | idasanutlin 0.007 | alisertib -0.054 | [5] 0.191 | gefitinib -0.052 | [6] 0.025 | lapatinib 0.02
active: pictilisib 0.295
